# ChEMBL document CHEMBL3988442, “University of Dundee, Small-Polar-MMV Screening Library” (2021)
# Among all 69,000 compounds or so, about 950 (1.4%) showed an effect of 50% or more. What follows is part of a selection rich in strong results, with near analogues and random picks from the rest.
# System: Mycobacterium tuberculosis
# Assay: Cornell M. t heat shock assay; further: in the data most compounds retested in dose-response had high values
# Assay type: functional, organism-based
# Parameters: dose or concentration left out as unconfirmed
row,SMILES,Percent Effect [%]
1,Cc1cc2cc(C(=O)N3CC[C@H](O)[C@]4(CCCO4)C3)ccc2o1,-15.2
2,CS(=O)(=O)NC[C@H]1OC[C@H]2CN(Cc3ccsc3)CC[C@H]21.O=C(O)C(F)(F)F,-31.27
3,O=c1cc(CN2CCCC2)nc2n1CCCN(Cc1ccsc1)C2,-27.96
4,CC(C)C[C@H](N)COc1cccc(F)c1Oc1ccc(Cl)cc1,105.7
5,COCCN1Cc2nccn2CC(COCc2csc(C)n2)C1.O=C(O)C(F)(F)F.O=C(O)C(F)(F)F (stereo not drawn),2.482
6,CC(C)N1CCOCC2(CCCN(C(=O)CCc3cccnc3)C2)C1.O=C(O)C(F)(F)F (stereo not drawn),-33.91
7,CN1CCOC(CNCc2csc(C3CCCCC3)n2)C1 (stereo not drawn),-18.06
8,O=C(Cc1ccccc1F)N1C[C@@H]2COC[C@]2(COc2cccnc2)C1.O=C(O)C(F)(F)F,-4.707
9,Cc1nc(C2(O)CCCNCC2)sc1CCOc1ccc(F)cc1.Cl (stereo not drawn),-29.66
10,CCn1nc(C)c2nc(C)nc(NCCc3ccc(C)cc3)c21,69.41
11,Cc1ccc2nc(CN(C)Cc3n[nH]c4c3CCCCC4)[nH]c2c1C,106.9
12,Clc1cncc(N2CCCC2c2nnc3n2CCCCC3)n1 (stereo not drawn),-7.126
13,COc1ccc(C)cc1CN1CCn2cccc2C1C (stereo not drawn),86.02
14,CCc1c(C)nc(-n2nc(-c3cccs3)cc2N)[nH]c1=O,106.4
15,COc1cccc(C(=O)N2CCOC3(CCCN(C(C)=O)C3)C2)c1 (stereo not drawn),5.566
16,Cc1cncc(C(=O)N2C[C@@H]3CN(S(C)(=O)=O)CCO[C@@H]3C2)c1.O=C(O)C(F)(F)F,15.78
17,O=C(O)C(F)(F)F.O=C(O)C(F)(F)F.c1cncc(-c2nnn3c2COCC(CNCC2CCOCC2)C3)c1 (stereo not drawn),-15.79
18,CO[C@H]1CCN(C(=O)Cc2ccsc2)[C@@H]2CN(CC3CC3)C[C@H]12.O=C(O)C(F)(F)F,-6.3
19,CCN(CC)c1ccc(NS(=O)(=O)c2cncc(F)c2)cn1,-17.45
20,CCS(=O)(=O)NCC(=O)N1CC2(CCCC2)c2c(F)cccc21,17.06
21,O=C(O)C(F)(F)F.O=C1CO[C@@H]2CN(CC3CCOCC3)C[C@H]2N1CC1CC1,-5.405
22,Fc1ccccc1CN1CCC(c2noc(-c3ccccn3)n2)CC1,13.63

row,SMILES,Percent Effect [%]
1,CCC(C)NC(=O)CS(=O)(=O)Cc1nc(-c2cccs2)no1 (stereo not drawn),65.94
2,CCn1nc(C)c(NC(=O)c2cc(NC(=O)C3CC3)n(C)n2)c1C,-24.03
3,Cc1cnn(CC2CCCN2CC(=O)Nc2nccs2)c1 (stereo not drawn),102.3
4,Cc1nc(N)cc(N2CCCC(COc3cccc(F)c3)C2)n1 (stereo not drawn),95.51
5,CC1CCN(c2cc(CCC3CCCN3)ncn2)CC1.Cl (stereo not drawn),-19.69
6,CN1CCOCC2(CCCN(C(=O)c3cnccn3)C2)C1.O=C(O)C(F)(F)F (stereo not drawn),-11.83
7,CCS(=O)(=O)CCNc1nc(C2CCCC2)nc2c1cnn2C,-23.34
8,FC(F)(F)c1ccc(-c2noc3c2CN(CC2CCCO2)CC3)cc1 (stereo not drawn),46.47
9,Cc1cc(C)n(-c2nc(NCCCO)c3c4c(sc3n2)CCCC4)n1,101.1
10,Cc1cc2n(n1)CC(CNC1CCN(Cc3ccccc3C)CC1)CN2 (stereo not drawn),13.82
11,Cc1ccsc1CN(c1nc(CCN)nc2ccccc12)C1CC1,91.12
12,Cc1ccc(-c2nc(CN3CCOC(Cn4cccn4)C3)cs2)o1 (stereo not drawn),19.35
13,Cc1nc(Nc2ccccn2)cc(C2CCCN2Cc2ncc[nH]2)n1 (stereo not drawn),21.63
14,CCn1ccnc1CN1CCCC1c1noc(C2CC2)n1 (stereo not drawn),-4.423
15,Cc1ccc(C(=O)N2C[C@@H]3CC[C@H](C2)N(Cc2ccccc2)C3)cn1,-13.46
16,O=C(O)C(F)(F)F.c1coc(CN2CCC3(CC2)COC(COCC2CC2)C3)c1 (stereo not drawn),-19.69
17,CN(C)C(=O)[C@@]12CCO[C@@H]1CCN(Cc1ccc3c(c1)OCO3)C2.O=C(O)C(F)(F)F,4.753
18,Cc1ccc(CN(CCCn2ccnc2)Cc2cccs2)s1.O=C(O)CC(O)(CC(=O)O)C(=O)O,106
19,CCCN(C(=O)c1cnc(C)cn1)c1nc2c(s1)CCc1c-2cnn1C,-19.73
20,CCCc1nc(N2CCCC(CCOC)C2)c2cnn(C)c2n1 (stereo not drawn),-22.83
21,Cc1ccc(CN2Cc3nnn(C)c3C(COCc3ccccn3)C2)s1.O=C(O)C(F)(F)F.O=C(O)C(F)(F)F (stereo not drawn),-10.17
22,O=C(O)C(F)(F)F.O=C([C@H]1C[C@H]2OCC[C@H]2N(CC2CCOCC2)C1)N1CCCCO1,-2.02

row,SMILES,Percent Effect [%]
1,O=C(O)C(F)(F)F.O=C(O)C(F)(F)F.O=C(O)C(F)(F)F.c1ccc(COC[C@H]2CC[C@H]3[C@H](CCN3Cc3ccccn3)O2)nc1,4.762
2,CNC(=O)CN1CCCC12CCN(C(=O)c1ccoc1)CC2.O=C(O)C(F)(F)F,6.336
3,Cn1ccc(C(=O)N2C[C@H]3CCC[C@@]3(COCc3cccnc3)C2)n1.O=C(O)C(F)(F)F,-13.25
4,Cc1nc(C(C)(C)NC(=O)Nc2ccc(C#N)cc2)no1,-15.18
5,Cc1ccccc1CN1CCCC1c1cncc(Nc2nncs2)n1 (stereo not drawn),103.1
6,Cc1ccccc1C(=O)N1CC[C@@H](N(C)C)[C@@H]1Cc1cnn(C)c1.O=C(O)C(F)(F)F,-16.62
7,CC(C)N(C)CC(=O)Nc1ccc(-n2ccc(C(N)=O)n2)cc1,4.536
8,O=C(NC1CC2(CCN(CCO)CC2)Oc2ccccc21)c1csnn1 (stereo not drawn),10.49
9,Cc1nc(CN2CCOCC3(CCN(c4ccccn4)C3)C2)cs1.O=C(O)C(F)(F)F.O=C(O)C(F)(F)F (stereo not drawn),-41.64
10,CC1(C)CC(N(Cc2cccnc2)Cc2cccc(F)c2)CC(C)(C)N1.O=C(O)CC(O)(CC(=O)O)C(=O)O,-20.05
11,O=C(CCC1CCCO1)NS(=O)(=O)c1ccc(Cl)cc1 (stereo not drawn),2.708
12,CCc1ccsc1C(=O)N1CCN(CC(O)CC)CC1 (stereo not drawn),21.24
13,CN(Cc1cccc(F)c1)C(=O)CS(=O)(=O)Cc1c(Cl)cccc1Cl,25.49
14,CN(C)C(=O)N1CCN(c2ccc3ccc(C(=O)NC4CC4)cn23)CC1,-6.605
15,CCC[C@@H]1CN(C(=O)c2cc3ccccc3s2)C[C@H]1NS(C)(=O)=O,11.11
16,CC(=O)NC1CCN(c2cnc(C3CCNCC3)cn2)CC1.Cl,-24.22
17,Cc1ccc(CN2C[C@@H](OCc3ccccn3)[C@H]3COC[C@H]32)o1.O=C(O)C(F)(F)F.O=C(O)C(F)(F)F,4.099
18,CCc1cnc(N)nc1NCc1ccc(OC)cc1OC,-28.22
19,COCCN(C)c1ccc(NCc2cscn2)nc1,13.97
20,CC(=O)Nc1nc(C(=O)NC(C)c2ccc(F)cc2)cs1 (stereo not drawn),8.426
21,Cc1nc(NCc2noc(C3CCCO3)n2)c2ccsc2n1 (stereo not drawn),12.93
22,Cc1ncc2c(n1)CCCC2NC(=O)c1ccncc1 (stereo not drawn),-6.944

row,SMILES,Percent Effect [%]
1,Cc1cc(F)ccc1N1CCC(N2C[C@@H](CN(C)C)[C@@H](CO)C2)CC1,101.8
2,CCc1[nH]c2c(CNc3cc(C)nc(NC)n3)cc(C)cc2c1C,100.4
3,CNC(=O)c1cccc(C2CNCCN2C(=O)c2cccc(F)c2)c1.Cl (stereo not drawn),-24.93
4,Cc1ncc(CNC(C)(C)CO)c2cc(C(=O)c3ccc(Br)cc3)oc12,39.89
5,CCN1C(=O)CCC12CCCN(Cc1nccs1)CC2.O=C(O)C(F)(F)F (stereo not drawn),-119
6,CCC(C)N1CCC2(CC1)CN(c1cncnc1)C(=O)CO2.O=C(O)C(F)(F)F (stereo not drawn),-21.63
7,O=C1NCCCC1NC(=O)C1(c2cccc(Cl)c2)CCC1 (stereo not drawn),0.8202
8,CN(C)[C@@H]1CCN(C(=O)c2ccsc2)[C@H]1Cc1cnn(C)c1,4.524
9,COCCN1CCOCC12CCN(C(=O)c1ccoc1)CC2.O=C(O)C(F)(F)F,-24.79
10,Cc1ccc(CN2CCC3(C2)C(=O)N(CC(C)C)c2ccccc23)s1 (stereo not drawn),104.8
11,CN1C(=O)CC(c2cnn(C)c2)C12CCN(C(=O)c1ccncc1)CC2.O=C(O)C(F)(F)F (stereo not drawn),-21.56
12,COCCN(C(=O)c1ccccn1)c1nc2c(s1)CCc1c-2cnn1C,15.96
13,Cc1nc(CN2CCCC2c2noc(C3CC3)n2)nc2ccccc12 (stereo not drawn),27.9
14,Cc1ccc(OCc2nc(CNCCn3cccn3)cs2)cc1,94.11
15,CO[C@H]1C[C@@H]2CN(C(=O)c3n[nH]c4c3CCCC4)C[C@@H]2C1,-12.29
16,Cn1cccc1C(=O)N1CCO[C@@H]2CN(Cc3nccs3)C[C@@H]2C1.O=C(O)C(F)(F)F,-1.358
17,O=C1CCCC2=C1C(c1ccccc1Cl)Nc1nonc1N2 (stereo not drawn),3.129
18,COCC(=O)N1CCCCC1c1ccnc(Nc2ncc(C)s2)n1 (stereo not drawn),-16.88
19,Cc1cnccc1-c1cnn(CCNC(=O)c2ccccn2)c1C1CC1.Cl,22.13
20,CC(C)=CCS(=O)(=O)Cc1nc(C(C)C)no1,58.075
21,CCc1nnc(CN(C)Cc2cccc(C(=O)Nc3ccnn3C)c2)o1,2.892
22,Cn1cc(CN2CCc3c(nc(-c4ccccn4)[nH]c3=O)C2)cn1,-205.6
